# Shiga toxin inh: A qHTS for Small Molecule Inhibitors of Shiga Toxin; actives 9.2% (n = 290,000); Vero cells, Shiga toxin protein synthesis inhibition reporter; inhibition, % at 38.7 µM; in the data active = inhibition mostly above about 28%, no sharp cut-off; inactive = mostly below about 43%; also: 0% is about no effect
# SARS PLpro yeast: qHTS of Yeast-based Assay for SARS-CoV PLP; S. cerevisiae expressing SARS-CoV PLpro, growth rescue; actives 0.19% (n = 330,000); Potency, µM (highest dose often 32.9 µM), without a hit: at the top dose activity, positive = growth rescue, actives largely listed as activators; AID 485353, 2010; calls by dose curve; also: potency is read from the fitted curve at half-maximal effect; 0% is about no effect; nearly all actives have a fitted effect of over 55% in size
# Pf growth 48h: Primary qHTS for delayed death inhibitors of the malarial parasite plastid, 48 hour incubation | P. falciparum luciferase growth in erythrocytes, 48 h | Potency, µM (series often up to 28.7 µM), inactives show at the highest dose activity change, negative = inhibition, actives largely listed as inhibitors | actives 5.9% (n = 310,000); also: potency is read from the fitted curve at half-maximal effect; % is scaled to controls: 0 for no effect and ±100 for the full control effect
#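 Luciferase-expressing parasites in RBCs, 2% Hct / 0.1% parasitemia final; RPMI 1640 + 0.5% Albumax; 37 C, 5% CO2, one generation; luminescence read-out, lower signal = inhibition.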
# Pf growth 96h: Primary qHTS for delayed death inhibitors of the malarial parasite plastid, 96 hour incubation; AID 504834, 2011; Potency, µM (titrated, usually from 28.7 µM), without a hit: at the top dose activity change, negative = inhibition, hits mostly inhibitors; P. falciparum luciferase reporter growth, 96 h; actives 6.9% (n = 320,000); also: potency is read from the fitted curve at half-maximal effect; % is scaled to controls: 0 for no effect and ±100 for the full control effect
#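 P. falciparum expressing integrated firefly luciferase grown in erythrocytes (2% hematocrit, 0.05% parasitemia final) with compounds for 96 hours at 37 C, 5% CO2. Growth inhibition read as loss of luminescence after adding luciferase detection reagent.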
# CHX counter: Cycloheximide Counterscreen for Small Molecule Inhibitors of Shiga Toxin. cell reporter, cycloheximide protein synthesis inhibition counterscreen. max response, %. actives 12% (n = 300,000); in the data active = max response mostly above about 13%, no sharp cut-off; inactive = mostly below about 14%; also: read at 38.3 µM for the half of the compounds with a filed dose; 0% is about no effect
# AMA1 RON2 block: qHTS for Inhibitors of AMA1-RON; Towards Development of Antimalarial Drug Lead: Primary Screen; Plasmodium falciparum AMA1 (3D7) - RON2 peptide interaction; AlphaScreen AMA1-biotinylated RON2 peptide binding; Potency, µM (doses to about 58.2 µM), inactives show top-dose activity change, negative = inhibition, most hits filed as inhibitors; actives 0.2% (n = 360,000);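 also: potency is read from the fitted curve at half-maximal effect; 0% = vehicle wells and -100% = peptide control; nearly all actives have a fitted effect of over 45% in size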
#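 AMA1 (3D7) with his tag at 25 nM final met compounds first, then biotinylated RON2 peptide at 25 nM; detection used donor plus acceptor beads, 10 µg/mL apiece, read by AlphaScreen after 30 min at room temperature.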
# Active calls of the source: *; i = inactive; ? = inconclusive; / = not tested or not shown; [ ] = dose if it differs, or a comment. This is a sample that favours compounds with a hit; in the whole collection about 19% have one here. Unless noted, calls follow the shape of the dose curve; as a rule, active = well fitted curve in the direction sought with a large enough effect; inconclusive = small, poorly fitted or top-dose-only effect, or another doubt; inactive = no such curve, though single readings can be large; an effect the other way counts as inactive or inconclusive.
SMILES,Shiga toxin inh,SARS PLpro yeast,Pf growth 48h,Pf growth 96h,CHX counter,AMA1 RON2 block
COc1cc(C(C(=O)NCc2ccccc2)N(C(=O)c2snc(C(N)=O)c2N)C2CCCC2)cc(OC)c1OC (stereo unspecified),-3,0%,13µM*,4.7µM*,-6,-3%
CC1CCCCC1NC(=O)CN1C(=O)NC(Cc2ccccc2)(Cc2ccccc2)C1=O (stereo unspecified),-22,15%,-8%,/,-2,-1%
C=CCn1c(SCC(N)=O)nc2scc(-c3ccc(C)o3)c2c1=O,85*,1%,141%,2%,45*,32%
O=C(Nc1nc(-c2cccs2)c(-c2ccccc2)s1)c1ccco1,31,-6%,28%,12%,18*,-6%
COCCNC(=S)N/N=C(\C)c1ccccc1F,18,2%,?,9.3µM*,-1,19%
COc1ccc(Nc2nc3c([nH]2)c(=O)[nH]c(=O)n3C)cc1,-7,-1%,3%,13µM*,1,1%
O=C(C[n+]1ccccc1)N/N=C/c1ccccc1Cl,/,1%,-24%,?,/,-2%
COc1ccc(-c2cnc(C(O)c3ccc(C(C)(C)C)cc3)[nH]2)cc1 (stereo unspecified),/,/,/,/,/,11%
O=S(=O)(c1ccc(NC(=S)Nc2ccc3c(c2)OCO3)cc1)N1CCOCC1,64*,-21%,26%,17%,37*,2%
Cc1cc(C)c(S(=O)(=O)NCCCn2ccnc2)cc1C,/,-1%,9%,13%,-2,?
O=C(O)COCC(=O)Nc1ccc2c(c1)ncn2CCc1ccccc1,-6,0%,-10%[0.00184 µM],21%,-3,-6%
CCOC(=O)C1(CCCc2ccccc2)CCN(C(=O)c2cncs2)CC1,11,-1%,?,i,-3,5%
CC(C)OCCCNC(=O)CNC(=O)c1ccc(Cl)c(Cl)c1,19,-3%,7%,16%,-2,12%
FC(F)(F)c1nnc2c(Sc3ccccn3)nc3ccccc3n12,111*,0%,9.3µM*,3%,23*,3%
Cc1ccc(-c2cc(C(=O)NCCCN3CCCC3)c3ccccc3n2)cc1C,31,0%,5.2µM*,?,9,-5%
Cc1ccccc1OCC(=O)NS(=O)(=O)c1ccc(Cl)cc1,-4,-2%,-10%,5.2µM*,-4,-13%
O=C(CCC1CCCC1)N=C1SC2CS(=O)(=O)CC2N1c1ccccc1F (stereo unspecified),5,-1%,?,?,21,-2%
CCOC(=O)c1cc2sc(C)cc2n1C(C)C(=O)OCC (stereo unspecified),-5,-16%,24%,0.83µM*,-2,0%
COc1ccc(C2/C=C\CN(S(=O)(=O)/C=C/c3ccccc3)CC(=O)N2Cc2ccc(F)cc2)cc1 (stereo unspecified),-1,-3%,?,?,1,1%
CC1CCN(C(=O)c2ccc(NC(=O)C3CCCO3)cc2)CC1 (stereo unspecified),5,0%,13%,15µM*,-2,0%
CCN(c1ccccc1)S(=O)(=O)c1ccc(C(=O)Nc2cc(C)ccn2)cc1,/,-2%,16%,?,/,-8%
COc1cccc(/C=C/C(=O)OCC(=O)NCCc2ccccc2)c1,-7,-8%,18%,6%,-2,11%
O=C(Nc1ccc(Cl)cc1C(F)(F)F)c1ccccc1,15,?,23%,?,16*,-6%
COc1cc(C(=O)NNC(=O)Nc2ccc([N+](=O)[O-])cc2)cc(OC)c1OC,-2,1%,5%,-6%,5,0%
Cn1nc(C(=O)NNC(=O)Cc2ccc(S(=O)(=O)N3CCOCC3)s2)c2ccccc2c1=O,/,/,/,/,/,46%
SMILES,Shiga toxin inh,SARS PLpro yeast,Pf growth 48h,Pf growth 96h,CHX counter,AMA1 RON2 block
Cn1ccnc1SCC(=O)c1ccc(O)cc1,37,1%,104%,61%,26*,-17%
O=C(Nc1ccc(C(=O)N2CCOCC2)cc1)c1ccccc1Cl,/,/,/,/,/,4%
COc1cccc(-c2csc(NC(=O)Oc3ccccc3)n2)c1,137*,-43%,40%,108%,48*,0%
O=C(/C=C/c1cccc(Br)c1)c1ccc2c(c1)OCO2,62*,-6%,20%,15%,25*,-29%
COCc1cc(C)nc(SCC(=O)Nc2ccccc2N2CCOCC2)c1C#N,-10,-3%,?,?,1,33%
NCC(O)(c1ccc(Cl)cc1)c1ccc(Cl)cc1,-7,0%,?,4.7µM*,5,9%
O=C(C1CCCN(c2ncnc3c2nc2n3CCCCC2)C1)N1CCN(c2cccc(Cl)c2)CC1 (stereo unspecified),-20,-13%,13µM*,?,13,-19%
C=C[C@@]1(C)C[C@H](OC(=O)CSC(C)(C)CNC(=O)[C@@H](N)C(C)C)[C@@]2(C)C(C)CC[C@@]3(CCC(=O)[C@@H]32)[C@H](C)[C@H]1O (stereo partly specified),/,/,1.1µM*,-18%,/,/
CC(C)n1ncc2c(C(=O)Nc3cccc(C#N)c3)cc(C3CC3)nc21,/,7%,6.6µM*,5.2µM*,/,-2%
C=CCn1c(=O)c2ccccc2n2c(SC(C)C(=O)Nc3nc(-c4ccccc4)cs3)nnc12 (stereo unspecified),10,-18%,10µM*,?,-5,-15%
CC(=O)Nc1ccc2nc(NC(=O)C(Cl)(Cl)Cl)sc2c1,8,-1%,33%,?,-1,14%
CN(C(=O)c1cccc(NC(=O)Cc2ccc(NC(=O)C3CCCN(C(=O)C4CCC4)C3)cc2)c1)C1CCCCC1 (stereo unspecified),/,/,/,/,/,-5%
COc1ccc(/C=C/c2c(-c3ccc(OC)cc3)sc3ccc(N4CCOCC4)cc23)cc1,3,-7%,?,?,-3,-23%
Oc1ccc(O)c(/C(=N/Nc2ccccc2)c2ccccc2)c1,17,6%,?,?,27*,/
COC(=O)Cn1c(=NC(=O)C(C)C)sc2c(C)cc(C)cc21,1,2%,8%,34%,-3,-6%
Cc1ccc2nc(-c3ccccn3)[nH]c2c1,15,-16%,176%,?,18*,17%
Clc1ccccc1OCc1nc(-c2ccccn2)no1,70*,-13%,293%,/,33*,11%
O=C(CSc1ncnc2sc3c(c12)CCCCC3)NCc1ccco1,103*,-12%,-1%,/,63*,-15%
Cc1ccc(C2=CC(c3ccccc3)n3ncnc3N2)cc1 (stereo unspecified),/,/,/,/,/,9%

# Bioassay records (PubChem)
